Consider 14 compounds from PubChem BioAssay (Tox21).

Results filed as inconclusive are left out. Entries that show only a call come without a potency. Activity calls are given as the source filed them. The call rests on the fitted dose curve; in most records, active means well fitted inhibition curve with a large enough effect in the repeat runs; inconclusive means weak or mixed curves; inactive means no such curve, though single readings can be large or run the other way.
Potency means the concentration at half of the fitted maximal effect.

Cytochrome P450 3A4 (Homo sapiens), sequence (P08684 whole entry, looked up): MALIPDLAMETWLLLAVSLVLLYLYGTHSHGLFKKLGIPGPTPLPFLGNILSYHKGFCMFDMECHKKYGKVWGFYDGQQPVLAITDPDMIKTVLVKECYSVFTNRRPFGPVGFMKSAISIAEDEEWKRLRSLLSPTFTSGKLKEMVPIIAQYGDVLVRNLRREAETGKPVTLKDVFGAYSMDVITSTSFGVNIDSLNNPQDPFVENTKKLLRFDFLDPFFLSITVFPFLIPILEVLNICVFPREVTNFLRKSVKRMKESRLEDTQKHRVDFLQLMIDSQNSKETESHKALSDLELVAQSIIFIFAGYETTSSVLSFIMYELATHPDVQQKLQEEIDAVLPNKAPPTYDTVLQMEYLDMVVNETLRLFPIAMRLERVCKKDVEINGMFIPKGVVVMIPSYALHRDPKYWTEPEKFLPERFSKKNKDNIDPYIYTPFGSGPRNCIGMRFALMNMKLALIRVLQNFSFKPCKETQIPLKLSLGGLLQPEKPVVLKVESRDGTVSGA

The assay addresses Cytochrome P450 3A4 (Homo sapiens) (UniProt P08684). Put plainly: Cytochrome P450 Family 3 Subfamily A Member 4 (CYP3A4) small molecule antagonists: luciferase reporter qHTS assay (AID 1671201). Further: nearly all actives have a fitted effect of over 50% in size. The settings on record: P450-Glo CYP3A4 enzyme, luciferin luminescence, 1 h; series mostly up to 115 µM. In a few lines: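 qHTS, 1536-well. CYP3A4 + proluciferin substrate, cpd 10 min RT → NADPH regen 1 h RT → detection reagent 20 min → luminescence (RLU). Ketoconazole positive control.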
On to `CC(C)OC(=O)c1ccccc1C(=O)OC(C)C`, for which the Potency result was “inactive”.
`Cc1cc(CCC(=O)OCCOCCOCCOC(=O)CCc2cc(C)c(O)c(C(C)(C)C)c2)cc(C(C)(C)C)c1O`: the Potency is 2.46 µM (active).
In the case of `O=c1[nH][nH]c(=O)c2cc([N+](=O)[O-])ccc12`, the Potency result is “inactive”.
The figure for `O=C1OC[C@H](Cc2cccc(O)c2)[C@H]1Cc1cccc(O)c1` is 9.58 µM (active).
The same measure for `CSSc1ccoc1C`: “inactive”; for `CC1CCc2nccnc21` (centres undefined): “inactive”.
The entry for `CCCCC[C@H](O)/C=C/[C@H]1[C@H](O)CC(=O)[C@@H]1C/C=C\CCCC(=O)O` is “inactive”.
As for `C[C@H](CS)C(=O)N1CCC[C@H]1C(=O)O`, the Potency entry was “inactive”.
The entry for `C=CCOC(=O)COCCC(C)C` is “inactive”.
On to `CC1=CC[C@@]23C[C@@H]1C(C)(C)[C@@H]2CC[C@H]3C`, for which the Potency is 79.6 µM (active).
The same measure for `Cc1cccc2sc(N)nc12`: “inactive”; for `Nc1ccc(NC(=O)c2ccc(N)cc2)cc1`: 5.65 µM (active); for `FC(F)(F)C(F)(F)C(F)(F)C(F)(F)CCI`: “inactive”.
With `CCC1CCC(CCC(=O)O)C1` (centres undefined), the Potency entry was “inactive”.
